PGC1a acetyl inh = inhibitors of PGC1a acetylation signal, primary screen, cell-based, U2OS, AlphaScreen, inhibitor mode. AlphaScreen anti-acetyl-lysine; with virally co-expressed GCN5 acetyltransferase. inhibition, % at 15.6 µM. actives 0.17% (n = 350,000). AID 651687, 2012;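 active = every replicate shows inhibition of at least 40%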;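 note: 0% = neutral control wells and 100% = positive control wells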
LGR2 inh = inhibitors of bursicon-induced LGR2 CRE-luciferase signal, primary screen, cell-based, HEK293, CRE-luciferase reporter, bursicon stimulation; inhibition, % at 9.99 µM; AID 720647, 2013; actives 0.35% (n = 380,000); bursicon-stimulated, 4 h;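 active = drop in luminescence signal, shown as inhibition above about 50% in the replicate tests, limit read from the data, passing the limit was not always enough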;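 note: agonist challenge used bursicon conditioned medium at about half maximal strength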
EWS-Fli block = EWS/Fli-driven NR0B1 reporter inhibitors, primary screen, A673 cells, NR0B1 luciferase, luminescence, MLPCN library; inhibition, % at 12.6 µM; actives 0.67% (n = 350,000); viability-normalised; AID 651661, 2012;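 active = mean inhibition of at least 50% after viability correction, with every replicate also passing that limit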;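 note: firefly luciferase signal divided by Alamar Blue viability fluorescence both relative to DMSO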
Ecoli rRNA inh = reduced GFP signal of wild-type E. coli, primary screen, bacterial rRNA inhibitor project, GFP/RFP fluorescence, OD600, single point | GFP signal change (wild-type ribosome), % (no concentration beside the values) | actives 1.6% (n = 350,000) | AID 720706, 2013 | E. coli WT GFP vs humanized-ribosome RFP mutants, 24 h; hits give low values; DMSO median 0, no signal -100;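 active = significant combined selectivity score with lowered wild-type GFP, culture density cut under 30%, mutant RFP and density less affected; inactive = any of these conditions unmet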
SIRT5 block = SIRT5 desuccinylase inhibitors, primary screen, biochemical, fluorescence imaging, single point, set 5 | actives 1.1% (n = 330,000) | inhibition, % at 15 µM | Purified SirT5, succinyl-peptide AMC, trypsin-coupled fluorescence; in the data active = inhibition above about 15%
Target sequence (Q9NXA8 whole entry, looked up): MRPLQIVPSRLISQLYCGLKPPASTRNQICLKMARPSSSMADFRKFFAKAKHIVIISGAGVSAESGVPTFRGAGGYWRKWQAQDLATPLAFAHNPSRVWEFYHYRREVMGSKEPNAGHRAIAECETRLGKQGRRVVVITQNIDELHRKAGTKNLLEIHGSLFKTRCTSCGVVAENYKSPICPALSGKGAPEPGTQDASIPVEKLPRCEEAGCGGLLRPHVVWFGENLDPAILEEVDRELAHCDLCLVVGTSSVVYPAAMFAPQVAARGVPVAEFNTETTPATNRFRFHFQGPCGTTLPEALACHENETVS
PAX8 reporter = inhibitors of PAX8-driven TPO luciferase reporter, primary screen, RMG-I cells, single concentration | actives 1.2% (n = 360,000) | inhibition, % at 12.6 µM | AID 652154, 2013 | SteadyGlo, 24 h;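 active = mean replicate inhibition at least 60% with every replicate also reaching 60%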;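 note: luciferase light reporting Pax8 driven TPO promoter activity; plate controls were median of neutral control wells for no effect and mitoxantrone controls for full effect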
* marks the source's active call; other numbers are inactive results; ? = inconclusive; . = not tested or not shown; ! = not active in a repeat. Hits are enriched below; roughly 3.4% of the tested compounds scored in any of these assays.

SMILES | PGC1a acetyl inh | LGR2 inh | EWS-Fli block | Ecoli rRNA inh | SIRT5 block | PAX8 reporter
N#Cc1c(Cl)cccc1Oc1ccc(S(=O)(=O)Nc2ccccc2)cc1 | -3 | -1 | 16 | -28* | -2 | -14
CCOc1ccc(CN(C)CC(=O)Nc2cccc3ccccc23)cc1OC | -5 | -3 | 16 | -24* | 0 | 9
N#Cc1nccnc1S(=O)(=O)c1cccs1 | . | 47 | 16 | -54 | -1 | 102*
N/C(=N\OC(=O)c1ccc(Cl)cc1[N+](=O)[O-])c1ccccn1 | -22 | -3 | -45 | -34 | 1 | -40
CCOC(=O)c1c(C)[nH]c(C(=O)Nc2ccc(NC(C)=O)cc2)c1C | 1 | -12 | -7 | -27* | -3 | 11
C[C@@H]1CN([C@@H](C)CO)C(=O)Cc2cc(NC(=O)CCCCCC(=O)Nc3ccccc3N)ccc2O[C@@H]1CN(C)Cc1ccc(Oc2ccccc2)cc1 | 0 | 6 | 47 | -7 | 26* | ?
Cc1cc([N+](=O)[O-])nn1CCCC(=O)NC(C)c1ccccc1 (centres undefined) | 4 | 13 | 2 | 1 | 38* | 2
COc1cc(NS(C)(=O)=O)ccc1Nc1c2ccccc2nc2ccccc12 | . | -7 | 58* | . | -2 | 71*
COc1ccc(C/C(N)=N/OC(=O)c2cccs2)cc1 | 1 | -21 | -7 | 2 | -1 | -3
O=C(Nc1ccc(F)cc1)N[C@H]1CC[C@H](CCNS(=O)(=O)c2cccc(Cl)c2)O[C@@H]1CO | 3 | 7 | 8 | -17*! | 8 | 4
CCSc1ccc(-c2ccc(C)cc2)nn1 | 3 | -19 | -10 | 2 | -4 | -124
CCc1cc(C(=O)c2ccc(OC)cc2)c(NC(=O)CC(C)(C)CC(=O)O)s1 | -7 | -18 | 5 | -28* | 3 | -1
CC(=O)Nc1cccc(-c2ccnc3c2CC(C)(C(=O)Nc2cccc(Oc4ccccc4)c2)O3)c1 (centres undefined) | 8 | 12 | 20 | 4 | . | 64*
C=CC[C@]1(C(=O)OC)COC(c2ccc(OCCCO)cc2)=N1 | 8 | . | -14 | . | -2 | -64
COc1cccc(N2CCN(C(=O)c3ccc(CS(=O)Cc4ccc(C)cc4)o3)CC2)c1 (centres undefined) | 5 | 4 | -7 | -6 | -1 | 29
CC1(C)CC(=O)C2=C(C1)Nc1ccccc1NC2 | . | 31 | 4 | -2 | -3 | 17
COc1ccc(CNC(=O)C[C@@H]2C=C[C@@H](NC(=O)CN(C)C)[C@@H](CO)O2)cc1 | 6 | -17 | -70 | -1 | -4 | -11
COC(=O)C(C)Oc1cc(OC(C)C(=O)OC)c2c(-c3ccccc3)cc(=O)oc2c1 (centres undefined) | . | 7 | 8 | -24* | 0 | 27
COc1cc(OC)cc(C(=O)c2c(C)c(C#N)c3ccccn23)c1 | . | -1 | 58* | -7 | 2 | 10
CC1(C(=O)NS(=O)(=O)c2ccccc2Cl)CCN1C(=O)Cc1cccc2ccccc12 (centres undefined) | . | . | 6 | -11 | 30* | 0
CC(=O)CSc1nc2cc3c(cc2cc1C#N)OCCO3 | -1 | 61* | 24 | 29 | 2 | 24
O=C(C[C@H]1CC[C@@H](NC(=O)c2ccc3c(c2)OCO3)[C@@H](CO)O1)NCc1ccc(Cl)cc1 | -1 | -7 | -5 | -1 | -1 | 2
O=C(N[C@@H]1CC[C@H](CCNS(=O)(=O)Cc2ccccc2)O[C@H]1CO)c1cnccn1 | -4 | 12 | -8 | 1 | -2 | -6
O=S1c2ccccc2Oc2ccccc21 | -5 | 1 | -5 | 6 | -1 | .
C[C@H](CO)N1C[C@H](C)[C@H](CN(C)Cc2cccc(C(F)(F)F)c2)Oc2ncc(C#Cc3ccccc3)cc2C1=O | -10 | 7 | 22 | -1 | 29* | .
SMILES | PGC1a acetyl inh | LGR2 inh | EWS-Fli block | Ecoli rRNA inh | SIRT5 block | PAX8 reporter
CN1CC(c2ccccc2)Oc2ccccc2C1=S (centres undefined) | . | -8 | -4 | -36* | 9 | 10
O=C(CCl)Nc1cc2[nH]c(=O)[nH]c2cc1Br | . | 5 | ? | 0 | -1 | 91*
C[C@H](O)C#Cc1ccc([C@H]2[C@H](CO)N3CCCCN(C(=O)Nc4ccccc4)C[C@@H]23)cc1 | -6 | 2 | -7 | -2 | 2 | 19
CCC(=O)N(C)C[C@H]1Oc2ncc(-c3ccccc3C)cc2C(=O)N([C@H](C)CO)C[C@H]1C | 3 | 3 | -10 | 2 | -1 | .
C[C@@H]1CN([C@@H](C)CO)C(=O)c2cc(NC(=O)Nc3ccc(C(F)(F)F)cc3)ccc2O[C@@H](C)CCCCO[C@@H]1CN(C)S(=O)(=O)c1cccs1 | -2 | 2 | 0 | -6 | 5 | -11
O=C(Nc1ccccc1F)N[C@@H]1CC[C@H](CCNS(=O)(=O)c2ccccc2)O[C@H]1CO | 1 | -6 | -3 | 0 | 0 | -7
Cc1cc(/C=C(\C#N)C(=O)N2CCOCC2)c(C)n1C1CCCC1 | . | 52* | 8 | -22* | -2 | -75
O=C(c1c(F)c(F)c(F)c(F)c1F)N1CCN(c2cccc(C(F)(F)F)c2)CC1 | -9 | . | . | . | . | 67*
Cn1cnc(S(=O)(=O)N2CCCC(c3cc(C(=O)Nc4ccc(F)c(Cl)c4)no3)C2)c1 (centres undefined) | -4 | -35 | -43 | -25* | . | -43

High-throughput results deposited in PubChem by Broad Institute.
